Source: PubChem
Compounds with a hit are over-represented: about 2.3% of the library has one in this group of screens.
Gli-Sufu antag: Gli-Sufu pathway antagonists, primary screen, luciferase luminescence, Sufu-KO-LIGHT cells, uHTS | 0.74% of 340,000 active | AID 588413, 2011 | inhibition, % at 5 µM | Sufu-KO-LIGHT fibroblasts, Gli luciferase reporter luminescence;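 active = inhibition above about 55%, limit read from the data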;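 note: 0% = DMSO-treated cells and 100% = wells with medium but no cells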
697 NFkB inh: inhibitors of PMA/ionomycin-induced NF-kB reporter, 697 cells, primary screen, B-cell NF-kB inhibitor project, cell-based, luminescence, uHTS. 697 B-cell NF-kB luciferase reporter, 16 h. inhibition, % at 4 µM. 0.33% of 330,000 active; in the data active = inhibition above about 35%
Shn3 inh set2: reduction of Shn3 3'UTR firefly luciferase signal, primary screen, Schnurri-3 inhibitor project, cell-based, Clone20 osteoblasts, set 2 | 0.52% of 360,000 active | Clone20 osteoblast Shn3 3'UTR firefly luciferase, 24 h | inhibition, % at 12.5 µM;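 active = mean inhibition of at least 75% with every replicate also reaching 75%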;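 note: 0% = median of neutral control wells and 100% = pilot-screen positive control compound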
Jurkat NFkB inh: inhibitors of induced NF-kB luciferase reporter, primary screen, TCR NF-kB activation inhibitor project, cell-based, luminescence, uHTS | inhibition, % at 4 µM | Jurkat, PMA/ionomycin-induced NF-kB luciferase reporter | 0.53% of 330,000 active; in the data active = inhibition above about 50%
aSyn UTR inh: MLPCN primary screen, SNCA 5' untranslated region; alpha-synuclein 5'UTR reporter, inhibitor activity; inhibition, % (tested at 7.5 µM); 0.82% of 300,000 active; AID 1813, 2009; in the data active = inhibition above about 60%;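 note: H4 neuroglioblastoma cells stably carrying SNCA 5'UTR luciferase fusion; 0% = DMSO wells and 100% = positive control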
TAG inh: inhibitors of triacylglycerol accumulation, primary screen, cell-based, uHTS, fluorescence, H9c2; AID 651582, 2012; 0.66% of 230,000 active; H9c2 cells, Nile Red lipid (TAG) fluorescence; cells loaded with 200 µM oleic acid; inhibition, % at 12.5 µM;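 active = pattern-corrected inhibition of lipid staining of at least 50% with the nuclear-stain viability signal not falling by more than 50%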;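 note: 0% = DMSO wells and 100% = triacsin C control wells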
* = called active by the depositor; ? = inconclusive; / = not tested or not shown.

SMILES	Gli-Sufu antag	697 NFkB inh	Shn3 inh set2	Jurkat NFkB inh	aSyn UTR inh	TAG inh
CCC/C(O)=C1\C(=O)CCCC1=NCCc1c(C)[nH]c2ccc(C)cc12	5	17	-2	3	12	-4
CCn1nnc2cc(C(=O)Nc3cc(Cl)ccc3C)ccc21	7	22	88*	3	/	-5
CC(=O)OC1CCC2(C)C(CCC3C2CC(=NO)C2(C)C(C(C)OC(C)=O)CCC32)C1 (stereo not drawn)	3	/	18	/	/	35
CC(C)(C)c1ccc(-c2cn(-c3ccc(Br)cc3)c3[n+]2CCCS3)cc1	93*	/	80	/	-8	3
CCNC(=S)N1CCC(Cc2ccccc2)CC1	27	1	-3	1	-12	0
CCOC(=O)N/N=C/c1cn(Cc2ccc(Cl)cc2)c2ccccc12	0	29	82	15	70*	/
CCOc1cc(/C=N/Nc2cc(C)nc(-n3nc(C)cc3C)n2)ccc1O	21	-28	?	32	68*	68*
CCOC(=O)c1nc(-c2ccccc2)oc1N1CCOCC1	14	5	8	-16	-3	12
O=C(CN(Cc1ccco1)C(=O)CCC(=O)Nc1ccccn1)NCc1ccccc1	1	17	-9	23	-1	/
O=C(NNC1CC(=O)N(c2ccc(Br)cc2)C1=O)c1cccs1 (stereo not drawn)	2	26	2	16	4	10
CCCCCn1c(N2CCN(Cc3ccccc3)CC2)nc2c1c(=O)[nH]c(=O)n2C	12	-35	15	12	32	15
O=[N+]([O-])c1ccc(/C=N/N=C/c2ccc([N+](=O)[O-])o2)o1	49	/	98*	/	/	107
COc1ccccc1N1CCN(C2CCCN(C(=O)C3=NN(C)C(=O)CC3)C2)CC1 (stereo not drawn)	12	-26	-1	10	-8	/
Cc1ccc(CN2CCNC(=O)C2CC(=O)N(C)CCc2ccccc2)cc1 (stereo not drawn)	22	18	-6	2	-13	13
CCc1n[nH]c(=S)n1/N=C/c1c(C)nn(-c2ccccc2)c1Cl	-2	-36	6	8	106*	-5
O=C(O)c1ccc(CN2C(=O)c3ccccc3S2(=O)=O)cc1	4	3	11	-10	-4	-6
CCOc1cc(Br)cc(/C=N/NC(=O)c2cccnc2)c1O	38	-25	92*	15	13	/
O=C(Nc1ccc(S(=O)(=O)N2CCCCCC2)cc1)c1[nH]ncc1[N+](=O)[O-]	/	-50	3	-25	86*	28
CN1C(=O)c2oc3ccccc3c(=O)c2C1c1ccccn1 (stereo not drawn)	4	0	3	3	6	/
CCN(CC)C(=O)C1CCN(S(=O)(=O)c2ccc3oc4ccccc4c3c2)CC1	34	-22	86*	14	25	/
CC(C)Cn1c(=O)c(C(=O)Nc2ccncc2)c(O)c2ccccc21	-11	0	54	17	66*	7
CC(=O)c1c(C)[nH]c(C(=O)Nc2nc(C)cs2)c1C	-23	-70	49	-50	86*	16
COc1cc2c(cc1OC)C(c1ccc(Br)cc1)NCC2 (stereo not drawn)	2	-16	/	17	63*	3
CN1CCN(S(=O)(=O)c2ccc3c(c2)CC(=O)N3C)CC1	2	19	2	3	4	/
Cc1ccc2nc(-c3cc(N)cc(N)c3)oc2c1	-25	27	36	-3	62*	12
O=[N+]([O-])c1ccc(C2=Nn3cnnc3SC2)cc1	-6	-8	4	-20	17	-3
COC(=O)N/N=C/c1cccs1	-1	-17	14	-3	-9	-1
Fc1ccccc1COc1ccc(Br)cc1CNCC1CCCO1 (stereo not drawn)	31	-4	28	-2	10	-5
C/C(=N\NC(=O)c1ccc(Cl)c(Cl)c1)c1ccc(Br)s1	10	-1	13	4	91*	/
